Structures are written as SMILES. A number with no mark means an inactive call. Records with an inconclusive call do not appear. Active and inactive are the calls of the source. The call rests on the fitted dose curve; in most records, active means well fitted curve in the direction sought with a large enough effect; inconclusive means small, poorly fitted or top-dose-only effect, or another doubt; inactive means no such curve, though single readings can be large; an effect the other way counts as inactive or inconclusive. Peptide text beside a SMILES is read from it.

The values that follow come from PubChem BioAssay (NCATS).

Test [1] in a line: qHTS to identify inhibitors of the type 1 interferon - major histocompatibility complex class I in skeletal muscle: primary screen against the NCATS Pharmaceutical Collection (AID 1347407). Further: on the % scale 0 is the no-effect control and ±100 the full control effect. In short, it runs like this:
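Compounds […] were added to CRISPR-engineered HLA-B-HiBiT C25cl48 human myoblasts with 4.0 ng/ml IFN-beta. After 24 hrs at 37 C, cells were lysed and HiBiT luminescence measured.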
In general terms: Quantitative high-throughput screening tests each substance at several concentrations.

Test [2] can be described thus: qHTS to identify inhibitors of the type 1 interferon - major histocompatibility complex class I in skeletal muscle: primary screen against the NCATS Mechanism Interrogation Plate v5.0 (MIPE) Libary (AID 1347411).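 Further: plate controls were vehicle for no effect and reference inhibitor for full effect; nearly all actives have a fitted effect of over 65% in size.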 The essentials: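 Luminescence from CRISPR HiBit-tagged endogenous HLA-B in human myoblasts reported MHC class I level after 24 h of IFN-beta (4 ng/ml) plus compound. Compounds ran as 11-point 1:3 series, top 46 uM final.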

Test [3] deals with Protein phosphatase 1D (Homo sapiens) (UniProt O15297). In words: RapidFire Mass Spectrometry qHTS Assay for Modulators of WT P53-Induced Phosphatase 1 (WIP1) (AID 1347424).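 Further: amount of dephosphorylated VEPPL-S-QETFS peptide product formed by WIP1; series mostly up to about 63 µM; plate controls were DMSO wells for no effect and GSK830371 inhibitor control at 10 µM for full effect.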 The essentials:
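Mass-spectrometric measurement of dephosphorylated peptide after a 5 min room-temperature reaction of 10 nM WIP1 with 2 uM phosphopeptide, following 1 h compound preincubation in 30 mM MgCl2 buffer.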

Test [4] shares this target. Description: Rhodamine-PBP qHTS Assay for Modulators of WT P53-Induced Phosphatase 1 (WIP1) (AID 1347425). Further: % of control where 0% means no effect. In short, it runs like this: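 Steps: enzyme with Rh-PBP sensor and compounds, room-temperature incubation of 1 hr, baseline read, addition of VEPPL-pS-QETFS (10 uM final), kinetic fluorescence reads at 525/598 nm. Activity equals final minus baseline signal.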
Test [5] is described as follows: Primary qHTS for inhibitors of La Crosse Virus (LACV) - induced cell death in SH-SY5Y cells (AID 1508616).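 Further: top concentration of the series differs between compounds; 0% = infected DMSO wells and 100% = uninfected DMSO wells; higher means more rescue of cells from virus-induced death.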 The essentials:
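Rescue of virus-induced death was read as ATPLite luminescence after 6 days at 37C, scaled between DMSO wells with LACV and without virus. Cells were SH-SY5Y, 6000/well, infected at 0.01 MOI after compound addition.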

A short description of test [6]: qHTS for inhibitors of adenylyl cyclases using a fission yeast platform: a pilot screen against the NCATS LOPAC library (AID 1347410).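 Further: plate controls were DMSO vehicle for no effect and DPI positive control for full effect.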 In short, it runs like this: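 GFP from fbp1-GFP reporter, read by Acumen laser cytometry, indicates AC inhibition in fission yeast expressing AC9, GNAS and PDE4D2. Cells grown 18 h in the dark at 30C with compounds, final up to 57 uM.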

Test [7] can be described thus: Validation qHTS assay for inhibitors of Activation Induced Cytidine Deaminase (AID): UDG Counterscreen signal (AID 1347427). Further: potency means the concentration at half of the fitted maximal effect. In short, it runs like this: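 Fluorescence at 560 nm excitation, 665 nm emission reports UDG signal after 250 mM NaOH (2x) addition and 30 min. Enzymes (AID 1 uM, UDG 2 U/mL, at 4/3x) preincubated 10 min with compound, then 4 h with 4x 250 nM DJC20/DJC23 substrate at room temperature.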

The target of test [8] is Single-stranded DNA cytosine deaminase (Homo sapiens) (UniProt Q9GZX7). Description: Validation qHTS assay for inhibitors of Activation Induced Cytidine Deaminase (AID): AID signal (AID 1347429). Further: on the % scale 0 is the no-effect control and ±100 the full control effect. The essentials: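 Compounds (final up to 114 uM) preincubated with AID plus UDG; 250 nM DJC20/DJC23 substrate mix (4x stock) added, 4 hr at room temperature, then NaOH, 30 min. Read 1 fluorescence at 540 nm excitation, 590 nm emission.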

Test [9] is described as follows: Tertiary RLuc qRT-PCR qHTS assay for Zika virus inhibitors (AID 1347169). Further: nearly all actives have a fitted effect of over 55% in size. Further: potency means the concentration at half of the fitted maximal effect. On activity change, negative = inhibition: top concentration of the series differs between compounds; on the % scale 0 is the no-effect control and ±100 the full control effect. The essentials: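 Orthogonal cell-based readout: luminescence measured 1-1.5 hrs after adding live-cell Renilla substrate to Vero cells that had been infected with ZIKV-RLuc (MOI 1-2) post-compound, incubated 48-72 hrs at 37 degrees C.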
On the technique in general: Real-time PCR tracks product formation cycle by cycle.

Sequence of Single-stranded DNA cytosine deaminase (Homo sapiens) (Q9GZX7 whole entry, looked up): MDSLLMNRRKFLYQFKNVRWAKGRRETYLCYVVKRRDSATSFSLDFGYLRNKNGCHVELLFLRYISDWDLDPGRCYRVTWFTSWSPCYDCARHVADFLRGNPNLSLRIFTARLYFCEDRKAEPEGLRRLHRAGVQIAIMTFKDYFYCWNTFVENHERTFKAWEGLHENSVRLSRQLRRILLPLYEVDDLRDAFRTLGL
Sequence of Protein phosphatase 1D (Homo sapiens) (O15297 whole entry, looked up): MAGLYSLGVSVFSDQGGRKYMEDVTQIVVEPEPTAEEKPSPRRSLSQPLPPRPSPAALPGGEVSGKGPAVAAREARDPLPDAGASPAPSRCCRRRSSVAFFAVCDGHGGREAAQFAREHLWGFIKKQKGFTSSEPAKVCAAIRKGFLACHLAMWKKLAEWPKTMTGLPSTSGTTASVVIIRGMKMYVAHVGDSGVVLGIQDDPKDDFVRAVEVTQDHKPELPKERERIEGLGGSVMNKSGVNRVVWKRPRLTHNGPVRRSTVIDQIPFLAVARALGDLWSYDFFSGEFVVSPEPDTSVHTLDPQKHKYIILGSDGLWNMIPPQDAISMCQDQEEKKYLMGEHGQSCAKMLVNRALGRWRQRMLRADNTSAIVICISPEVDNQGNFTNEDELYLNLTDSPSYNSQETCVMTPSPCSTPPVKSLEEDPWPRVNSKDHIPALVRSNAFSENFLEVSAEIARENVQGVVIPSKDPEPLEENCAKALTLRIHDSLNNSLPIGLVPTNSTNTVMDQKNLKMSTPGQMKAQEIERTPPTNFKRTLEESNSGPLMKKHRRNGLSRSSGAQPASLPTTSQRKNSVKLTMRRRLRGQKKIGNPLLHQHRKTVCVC

For `CCN(CC)CCOc1ccc(Cc2ccccc2)cc1`, the Potency entry in test [1], in test [2], in test [3] and in test [5] was “inactive” each time. The compound was called inactive in test [4].

For the compound `CNC[C@H](O)c1ccc(O)c(O)c1`, the Potency result in [1], in test [2], in test [3], in test [7] and in [5] was “inactive” in each case. The outcome in [6], in [4] and in test [8] was inactive.

As for `CC(S)C(=O)NCC(=O)O` (stereo not drawn), the Potency entry in [1], in test [2], in [3] and in test [5] was “inactive” each time. Besides, the compound was classed as inactive in [4].

Consider `Nc1ncn([C@H]2C[C@H](O)[C@@H](CO)O2)c(=O)n1`, for which the Potency entry in test [1], in test [2] and in [3] was “inactive” each time. Besides, the result in test [4] was inactive.

As to `Cc1c(OCC(F)(F)F)ccnc1CS(=O)c1nc2ccccc2[nH]1` (stereo not drawn), the Potency result in [9], in test [1], in [2], in test [3], in [7] and in test [5] was “inactive” each time. In addition, the compound was called inactive in test [6], in test [4] and in test [8].

With `O=c1c(O)c(-c2ccc(O)cc2O)oc2cc(O)cc(O)c12`, the Potency entry in [9], in test [2], in [7] and in test [5] was “inactive” in each case. Also, the compound was called inactive in test [6] and in test [8].

Turning to `c1ccc2[nH]c(-c3cscn3)nc2c1`, the Potency entry in test [1], in test [2], in [3] and in test [5] was “inactive” each time. Moreover, the result in test [4] was inactive.

On to `O=C(NCC1CCCCN1)c1cc(OCC(F)(F)F)ccc1OCC(F)(F)F` (stereo not drawn), for which the Potency entry in test [1], in [2], in test [3] and in test [5] was “inactive” in each case. Further, the call in test [4] was inactive.

In the case of `COc1c2occc2cc2ccc(=O)oc12`, the Potency result in test [9], in [1], in [2], in [3] and in test [5] was “inactive” throughout. For the same compound, in [4], the call was inactive.

For the compound `CCCCN(CCCC)CCC(O)c1cc2c(Cl)cc(Cl)cc2c2cc(C(F)(F)F)ccc12` (stereo not drawn), the Potency result in [1], in test [2] and in [3] was “inactive” in each case. In addition, the call in [4] was inactive.

As for `CN(C)C(=O)[C@H](O)[C@H](Cc1ccccc1)NC(=O)c1cc2cc(Cl)ccc2[nH]1`, the Potency result in [9] and in test [2] was “inactive” in each case. Further, the compound was called inactive in [6].

On to `N[C@@H](Cc1cc(I)c(Oc2cc(I)c(O)c(I)c2)c(I)c1)C(=O)O`, for which the activity change, negative = inhibition in [9] is -3.48% [at 0.566 µM]. For the same compound, the Potency result in test [1], in test [2] and in test [5] was “inactive” each time. In addition, the call in [4] was inactive.

With `CN1CCC(=C2c3ccccc3CCc3sccc32)CC1`, the Potency entry in test [1], in [2], in [3] and in [5] was “inactive” throughout. The result in test [4] was inactive.

For `O=c1c(O)c(-c2cc(O)c(O)c(O)c2)oc2cc(O)cc(O)c12`, the activity change, negative = inhibition in [9] was 40.4% [at 3.57 µM]. Further, the compound was classed as inactive in test [6] and in test [8]. Also, the Potency entry in [2], in test [7] and in test [5] was “inactive” throughout.

Take `CCN(CCO)CCCC(C)Nc1ccnc2cc(Cl)ccc12` (stereo not drawn): the activity change, negative = inhibition is -5.56% [at 3.83 µM] in test [1], 7.97% [at 5.1 µM] in [2], -4.11% [at 6.17 µM] in [3] and 13.1% [at 4.81 µM] in test [4]. Also, in test [5], the activity change is -0.436% [at 0.431 µM].

As to `c1cnc2cc3c(cc2n1)C1CNCC3C1`, the Potency result in test [1], in test [2], in test [3] and in test [5] was “inactive” throughout. Further, the compound was classed as inactive in test [6] and in [4].

For `Cc1nc(Nc2ncc(C(=O)Nc3c(C)cccc3Cl)s2)cc(N2CCN(CCO)CC2)n1`, the Potency in [9] was 0.224 µM (active). Besides, the Potency entry in [3] and in [5] was “inactive” throughout. The call in test [4] was inactive.

Regarding `O=C(c1ccccc1)c1ccc2n1CCC2C(=O)O` (stereo not drawn), the Potency result in test [1], in test [2], in [3], in test [7] and in [5] was “inactive” each time. Moreover, the compound was called inactive in test [6], in test [4] and in test [8].

In the case of `O=C(O)c1cccc(-c2noc(-c3ccccc3F)n2)c1`, the Potency result in [1], in test [2], in test [3] and in [5] was “inactive” throughout. Also, in test [4], the compound was classed as inactive.

As to `O=C(O)c1cn(-c2ccc(F)cc2)c2cc(N3CCNCC3)c(F)cc2c1=O`, the Potency entry in test [9], in test [1], in test [2], in test [3] and in [5] was “inactive” throughout. The result in test [4] was inactive.

With `Cc1nc(-c2ccc(OCC(C)C)c(C#N)c2)sc1C(=O)O`, the Potency result in [9], in test [1], in test [2], in test [3] and in [5] was “inactive” throughout. Besides, in test [4], the result was inactive.

For the compound `COC(=O)[C@H](Cc1ccccc1)NC(=O)[C@@H](N)CC(=O)O` (H-Asp-Phe-OMe), the Potency entry in test [1], in test [2], in test [3] and in test [5] was “inactive” in each case. Also, the compound was called inactive in test [4].

As for `Nc1ccc(S(N)(=O)=O)cc1`, the Potency entry in test [1], in [2], in test [3] and in test [5] was “inactive” in each case. In test [4], the result was inactive.

For the compound `Cc1ccc(S(=O)(=O)NC(=O)NN2CC3CCCC3C2)cc1` (stereo not drawn), the Potency result in [1], in [2], in test [3] and in [5] was “inactive” in each case. Besides, the compound was classed as inactive in [4].

On to `Clc1ccc(C(Cn2ccnc2)OCc2c(Cl)cccc2Cl)c(Cl)c1` (stereo not drawn), for which the Potency result in [1], in test [2], in test [3] and in test [5] was “inactive” throughout. Also, the compound was called inactive in [4].

As to `NNc1nncc2ccccc12`, the Potency entry in [1], in test [3] and in test [5] was “inactive” throughout. Moreover, the compound was classed as inactive in [6] and in test [4]. The Potency in [7] is 39.8 µM (active).

As for `Nc1cc(C(Cl)=C(Cl)Cl)c(S(N)(=O)=O)cc1S(N)(=O)=O`, the Potency entry in [1], in test [2], in test [3] and in [5] was “inactive” throughout. Also, the compound was classed as inactive in test [4].

`O=C(NCCO[N+](=O)[O-])c1cccnc1`: the Potency result in [1], in test [2], in test [3] and in test [5] was “inactive” throughout. Also, the outcome in [4] was inactive.

Consider `CCCS(=O)c1ccc2nc(NC(=O)OC)[nH]c2c1` (stereo not drawn), for which the Potency entry in test [1], in test [2], in [3] and in [5] was “inactive” throughout. The result in test [4] was inactive.

Turning to `COc1cc2c(cc1OC)C1CC(=O)C(CC(C)C)CN1CC2` (stereo not drawn), the Potency result in test [9], in test [2], in [7] and in test [5] was “inactive” in each case. The compound was called inactive in [6] and in test [8].
